Measurements published in PubChem BioAssay (NCATS).
Inconclusive results are not listed. Active and inactive are the calls of the source. Calls follow the shape of the dose curve; as a rule, active = well fitted curve in the direction sought with a large enough effect; inconclusive = small, poorly fitted or top-dose-only effect, or another doubt; inactive = no such curve, though single readings can be large; an effect the other way counts as inactive or inconclusive.

Test system: not listed separately
Assay: Primary fluorescence-based thiol-reactive (MSTI) qHTS assay for identification of artifact compounds. (AID 1845221); also: nearly all actives have a fitted effect of over 65% in size; also: potency is read from the fitted curve at half-maximal effect;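 as to activity change, negative = thiol reactive: thiol-reactive compounds lower the probe fluorescence signal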
Settings: MSTI thiol-reactivity probe, 1 h; series mostly up to 53.8 µM; activity change, negative = thiol reactive: at the top concentration
Procedure, shortened: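 First, 4 uM MSTI in 2% DMSO/PBS pH 7.4 was dispensed; next, compounds were added; then plates sat 1 h at room temperature without light. Finally, emission at 598 nm was recorded.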

| SMILES | activity change, negative = thiol reactive | Potency |
| --- | --- | --- |
| CC1(C)CC[C@]2(C(=O)O)CC[C@]3(C)C(=CCC4[C@@]5(C)CC[C@H](O[C@@H]6O[C@H](C(=O)O)[C@@H](O)[C@H](O[C@@H]7O[C@H](CO)[C@H](O)[C@H](O)[C@H]7O)[C@H]6O[C@@H]6O[C@H](CO)[C@@H](O)[C@H](O)[C@H]6O)C(C)(C)C5CC[C@]43C)[C@@H]2C1 (stereo partly specified) | 227% [at 6.41 µM] (inactive) | – |
| CC[C@H](C)[C@H](NC(=O)[C@H](Cc1ccc(O)cc1)NC(=O)[C@@H](N)C(C)C)C(=O)N[C@@H](Cc1cnc[nH]1)C(=O)N1CCC[C@H]1C(=O)N[C@@H](Cc1ccccc1)C(=O)O | 19.3% [at 6.41 µM] (inactive) | – |
| C=CC(C)(CCC=C(C)C)O[C@@H]1O[C@H](CO)[C@@H](O)[C@H](O)[C@H]1O (stereo partly specified) | 4.59% (inactive) | – |
| CC1(C)CC[C@]2(C(=O)O[C@@H]3O[C@H](CO)[C@@H](O)[C@H](O)[C@H]3O)CC[C@]3(C)C(=CCC4[C@@]5(C)C[C@H](O)[C@H](O[C@@H]6O[C@H](C(=O)O)[C@@H](O)[C@H](O)[C@H]6O)[C@@](C)(CO)C5CC[C@]43C)C2C1 (stereo partly specified) | 8.46% [at 11.5 µM] (inactive) | – |
| C=C1CC[C@@]2(OC1)O[C@H]1CC3[C@@H]4CC=C5C[C@H](O[C@H]6OC[C@@H](O)C(O)[C@@H]6O[C@@H]6O[C@@H](C)[C@H](O)[C@@H](O[C@@H]7O[C@H](CO)[C@@H](O)[C@H](O)[C@H]7O)[C@H]6O)C[C@@H](O)[C@]5(C)C4CC[C@]3(C)[C@H]1[C@@H]2C (stereo partly specified) | 124% [at 11.5 µM] (inactive) | – |
| CC1=C2C[C@@]3(C)[C@@H](CCC[C@@H]3C)C[C@@]2(O)OC1=O | 7.09% (inactive) | – |
| CCCSc1nc(NC2CC2c2ccc(F)c(F)c2)c2nnn(C3CC(OCCO)C(O)C3O)c2n1 (stereo unspecified) | 82.2% (inactive) | – |
| CCc1nn(CCO)c(CC)c1Oc1cc(C#N)cc(C#N)c1 | 2.88% (inactive) | – |
| CC(C)=CC[C@H]1O[C@]2(O)C([C@H]3CCC4[C@@]5(C)CC[C@H](O[C@@H]6O[C@H](CO)[C@H](O)[C@H](O[C@@H]7O[C@H](CO)[C@@H](O)[C@H](O)[C@H]7O)[C@H]6O[C@@H]6O[C@@H](C)[C@H](O)[C@@H](O)[C@H]6O)C(C)(C)C5CC[C@@]4(C)[C@]3(C)[C@H]2O)[C@@]1(C)O (stereo partly specified) | 12.2% [at 11.5 µM] (inactive) | – |
| C=CC(C)(O)CC/C=C(\C)C(=O)O[C@@H]1[C@@H](O)[C@H](OC(C)(C=C)CC/C=C(\C)C(=O)O)O[C@H](CO)[C@H]1OC(=O)/C(C)=C/CCC(C)(O)C=C (stereo partly specified) | 69.4% [at 25.6 µM] (inactive) | – |
| C=C1CCC2C(C)(C)CC(O)CC2(C)C1CCC(C)CC(=O)O (stereo unspecified) | – | 18.5 µM (active) |

Test system: Nanoluciferase (engineered Oplophorus gracilirostris luciferase)
Assay: Primary Nanoluciferase (NLuc) qHTS assay for identification of artifact compounds. (AID 1845222);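 also: 0% = DMSO and -100% = no enzyme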
Settings: NLuc-conditioned medium, Nano-Glo luminescence, 5 min; series mostly up to 54.1 µM; activity, negative = inhibition: at the top concentration
Procedure, shortened: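 Diluted conditioned medium from NLuc-expressing S16 cells treated with compounds for 15 min at room temperature, then Nano-Glo substrate added; luminescence read after 5 min. Percent inhibition versus no-enzyme and DMSO controls fitted to 4-parameter Hill equation.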

| SMILES | activity, negative = inhibition |
| --- | --- |
| CC(=O)O[C@@H]1[C@H](O[C@@H]2OC[C@](O)(CO)[C@H]2O)[C@@H](O[C@@H]2O[C@@H](C)[C@H](O)[C@@H](O[C@@H]3O[C@H](CO)[C@@H](O)[C@H](O)[C@H]3O)[C@H]2O)[C@H](OC(=O)[C@]23CCC(C)(C)C[C@H]2C2=CCC4[C@@]5(C)C[C@H](O)[C@H](O[C@@H]6O[C@H](C(=O)O)[C@@H](O)[C@H](O)[C@H]6O)[C@@](C)(C(=O)O)C5CC[C@@]4(C)[C@]2(C)CC3)O[C@@H]1C (stereo partly specified) | 0% [at 11.6 µM] (inactive) |
| C[C@@H]1C[C@H]2OC(=O)[C@@]3(C)CCC[C@](C)(C23)[C@@]1(O)CCC1=CC(=O)OC1O (stereo partly specified) | 4.64% (inactive) |
| C[C@@H]1O[C@@H](O[C@H]2[C@H](OC(=O)[C@]34CCC(C)(C)C[C@H]3C3=CCC5[C@@]6(C)C[C@@H](O)[C@@H](O[C@@H]7O[C@H](CO)[C@@H](O)[C@H](O)[C@H]7O)[C@@](C)(CO)C6[C@H](O)C[C@@]5(C)[C@]3(C)CC4)OC[C@H](O)[C@@H]2O)[C@H](O)[C@H](O[C@@H]2OC[C@](O)(CO)[C@H]2O)[C@H]1O[C@@H]1OC[C@@H](O)[C@H](O[C@H]2O[C@H](C)[C@@H](O)[C@H](O)[C@@H]2O)[C@H]1O (stereo partly specified) | 0% [at 11.6 µM] (inactive) |
| CC1CC2(O)OC(=O)C3=C2C(CCC3)[C@@]12C[C@@H](c1ccoc1)OC2=O (stereo partly specified) | -2.09% (inactive) |
| CC(=O)O[C@H]1C[C@@]2(C)[C@@H](CC[C@H]3[C@@]4(C)C=CC(=O)[C@@H](C)[C@@H]4[C@H](OC(C)=O)C(=O)[C@@]32C)/C1=C(\CCC=C(C)C)C(=O)O | 3.68% [at 25.7 µM] (inactive) |
| Cc1nc2ccccc2c(-c2ccc3c4c(ccnc24)CCO3)c1[C@H](OC(C)(C)C)C(=O)O | -6.03% (inactive) |
| COc1cccc(Cn2ncc3c4sc(S(C)=O)cc4n(C)c3c2=O)c1 (stereo unspecified) | 2.45% (inactive) |
| O=C(/C=C/C=C/c1ccc2c(c1)OCO2)N1CCCCC1 | -12.6% (inactive) |
| C[C@@H]1O[C@@H](O[C@H]2[C@H](O)[C@@H](O)[C@H](OC(=O)[C@]34CCC(C)(C)C[C@H]3C3=CCC5[C@@]6(C)CC[C@H](O[C@@H]7O[C@H](C(=O)O)[C@@H](O)[C@H](O)[C@H]7O)C(C)(C)C6CC[C@@]5(C)[C@]3(C)CC4)O[C@@H]2CO)[C@H](O)[C@H](O)[C@H]1O (stereo partly specified) | -3.67% [at 11.6 µM] (inactive) |
| COc1ccc2[nH]c(S(=O)Cc3ncc(C)c(OC)c3C)nc2c1 (stereo unspecified) | 0.198% (inactive) |
